Screening data: PubChem, National Center for Advancing Translational Sciences (NCATS)
IL-1B inflam inh: blocks inflammasome-driven IL-1 beta release | AID 743279 | activity change, % at 57.5 µM | 360,000 tested, 4.7% active | THP-1 LPS/ATP IL-1B secretion, AlphaLISA, 16 h; stronger effect = lower value; in the data active means activity change below about -50%; inconclusive means mostly about -30% to -49%
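Secreted IL-1B measured by AlphaLISA bead assay after 16 h compound exposure of THP-1 cells; compounds (final up to 57.5 uM) added 1 h before LPS (250 ng/mL) and ATP (1.25 mM) stimulation; lower signal means less secretion.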
DT40 TDP1 no CPT: qHTS for Inhibitors of human tyrosyl-DNA phosphodiesterase 1 (TDP1): qHTS in cells in absence of CPT. DT40 Tdp1-/- hTDP1 cells, no CPT, ATP luminescence, 48 h. Potency, µM (top dose mostly 46.2 µM), hits mostly inhibitors. 420,000 tested, 15% active; further: nearly all actives have a fitted effect of over 55% in size
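Cells were dispensed at 400 per well, compounds added by pin tool, plates incubated ≥48 hr at 37 °C, then CellTiter-Glo added for 30 min at room temperature before luminescence reading. Line: DT40 Tdp1-/- complemented with hTDP1; camptothecin omitted.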
HepG2 tox: kills HepG2 cells in TGF-b inhibitor counter-screen. HepG2 CAGA-GFP viability, ATP luminescence, 18 h. Potency, µM (highest dose often 46.1 µM), hits mostly cytotoxic. 410,000 tested, 0.76% active
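HepG2 CAGA-GFP cells (1000/well, DMEM with 1% FBS) received compound, then TGF-beta at 500 pg/mL final, and were incubated 18 hours at 37 degrees C. Viability was read by CellTiter-Glo luminescence. Media-only wells were set as complete cell-killing and DMSO as no toxicity.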
DT40 TDP1 CPT: DT40-hTDP1 cell growth loss with CPT. chicken DT40 Tdp1-/-;hTDP1 cells + 20 nM CPT, ATP luminescence, 48 h. AID 686979. Potency, µM (highest dose often 46.2 µM), actives largely listed as inhibitors. 420,000 tested, 12% active; further: nearly all actives have a fitted effect of over 55% in size
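Chicken DT40 Tdp1-/- cells complemented with human TDP1, 400 cells/well, exposed to compounds plus 20 nM camptothecin for at least 48 h at 37 C; viability read as ATP content by CellTiter-Glo luminescence.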
TGFb SMAD3 inh: inhibitors of TGF-b signaling | Potency, µM (highest dose often 46.1 µM), hits mostly inhibitors | HepG2 CAGA-GFP TGF-b/SMAD3 reporter, GFP fluorescence, 18 h; TGF-beta stimulated, 500 pg/mL final | 410,000 tested, 1.2% active | AID 588855; further: nearly all actives have a fitted effect of over 65% in size
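Read-out: total well GFP (ex488/em500-530) summed from mean per-cell fluorescence. Cells: HEPG2 CAGA-GFP, 1% FBS DMEM, 18 h at 37 degrees C with 500 pg/mL final TGF-beta. Unstimulated wells served as the full-inhibition control; stimulated DMSO wells = 0%.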
S-ASM inh: blocks human secretory acid sphingomyelinase; Potency, µM (highest dose often 57.5 µM), actives largely listed as inhibitors; 340,000 tested, 0.006% active; P17405; placental ASM, HMU-PC fluorogenic substrate, 60 min
Target sequence (P17405 47-631 limits assumed): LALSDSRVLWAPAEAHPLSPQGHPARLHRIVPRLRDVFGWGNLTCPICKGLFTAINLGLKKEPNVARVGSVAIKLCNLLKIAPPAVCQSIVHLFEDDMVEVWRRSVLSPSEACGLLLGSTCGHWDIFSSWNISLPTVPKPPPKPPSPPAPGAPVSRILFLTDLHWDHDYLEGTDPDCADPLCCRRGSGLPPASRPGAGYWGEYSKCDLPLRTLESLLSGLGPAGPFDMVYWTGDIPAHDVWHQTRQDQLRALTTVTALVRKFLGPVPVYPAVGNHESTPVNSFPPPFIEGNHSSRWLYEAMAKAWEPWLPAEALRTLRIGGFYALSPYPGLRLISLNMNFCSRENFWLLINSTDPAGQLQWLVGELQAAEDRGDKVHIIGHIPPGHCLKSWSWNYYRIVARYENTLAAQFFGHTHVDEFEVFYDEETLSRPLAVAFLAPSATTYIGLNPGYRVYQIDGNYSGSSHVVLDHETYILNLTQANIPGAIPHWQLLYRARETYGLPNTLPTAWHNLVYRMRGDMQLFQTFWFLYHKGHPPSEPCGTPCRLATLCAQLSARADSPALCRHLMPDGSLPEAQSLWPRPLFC
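Fluorescence read-out (Ex 386 nm, Em 447 nm) after stopping the reaction at pH 10. Enzyme: ASM from human placenta; substrate HMU-PC0, 9 uM final; 60 min, 37 °C. Compound preincubation 10 min, ambient temperature.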
Hits are given with their value. A selection: hits, their analogues and other compounds. The true share with any hit is near 19%. Unless noted, the call rests on the fitted dose curve; in most records, active means well fitted curve in the direction sought with a large enough effect; inconclusive means small, poorly fitted or top-dose-only effect, or another doubt; inactive means no such curve, though single readings can be large; an effect the other way counts as inactive or inconclusive.

`CC(C)(C)C(=O)CNS(=O)(=O)c1ccc(S(=O)(=O)NC2CC2)cc1` gave IL-1B inflam inh inactive, DT40 TDP1 no CPT inactive, HepG2 tox inactive, DT40 TDP1 CPT inactive, TGFb SMAD3 inh inactive and S-ASM inh inactive.
`CCOC(=O)[C@]12CCCC=C1N(CCc1ccc(OC)c(OC)c1)C(=O)[C@H](CC(=O)NCC13CC4CC(CC(C4)C1)C3)C2` gave IL-1B inflam inh inactive, DT40 TDP1 no CPT 16µM and DT40 TDP1 CPT 15µM.
Screening CCCCNC(=S)N(C)/N=C/c1c(C)[nH]c2ccccc12 returned IL-1B inflam inh inactive, DT40 TDP1 no CPT inactive, HepG2 tox inactive, DT40 TDP1 CPT inactive, TGFb SMAD3 inh inconclusive and S-ASM inh inactive.
`O=C(NCCCn1ccnc1)/C(=C/c1ccco1)NC(=O)c1cccs1` gave IL-1B inflam inh inactive, DT40 TDP1 no CPT inactive, HepG2 tox inactive, DT40 TDP1 CPT inactive, TGFb SMAD3 inh inactive and S-ASM inh inactive.
`COc1ccc(Nc2oc(/C=C/c3cccc(OC)c3)nc2C#N)cc1` gave DT40 TDP1 no CPT inconclusive, HepG2 tox inactive, DT40 TDP1 CPT 18µM and TGFb SMAD3 inh inactive.
Screening COc1ccc(OC)c(NC(=O)C(Cc2ccccc2)NS(=O)(=O)c2ccc3c(c2)CCC(=O)N3)c1 (stereo not given) returned DT40 TDP1 no CPT inconclusive, HepG2 tox inactive, DT40 TDP1 CPT inconclusive and TGFb SMAD3 inh inactive.
O=C1CCc2cc(S(=O)(=O)NCCc3ccc(Cl)cc3)cc3c2N1CC3 was read as IL-1B inflam inh inactive, DT40 TDP1 no CPT inactive, HepG2 tox inactive, DT40 TDP1 CPT inactive, TGFb SMAD3 inh inactive and S-ASM inh inactive.
CCOc1ccc(NC(=O)NC23CC4CC(CC(C4)C2)C3)cc1 was read as IL-1B inflam inh -67, DT40 TDP1 no CPT 23µM, HepG2 tox inactive, DT40 TDP1 CPT 21µM, TGFb SMAD3 inh inactive and S-ASM inh inactive.
`CCOCCCNC(=O)C(c1ccc(C)cc1)N(Cc1ccc2c(c1)OCO2)C(=O)c1ccc(NC(C)=O)cc1` (stereo not given) gave DT40 TDP1 no CPT inconclusive, HepG2 tox inactive, DT40 TDP1 CPT 15µM and TGFb SMAD3 inh inactive.
COc1cc(-c2csc(NC3CCCCC3)n2)cc(OC)c1OC was read as IL-1B inflam inh -80, DT40 TDP1 no CPT inconclusive, HepG2 tox inactive, DT40 TDP1 CPT inconclusive, TGFb SMAD3 inh inactive and S-ASM inh inactive.
Screening CC(C)(C)c1ccc(NC(=O)C(=O)C2C(=O)Nc3ccccc32)cc1 (stereo not given) returned IL-1B inflam inh inactive, DT40 TDP1 no CPT 13µM, HepG2 tox inactive, DT40 TDP1 CPT inconclusive, TGFb SMAD3 inh inactive and S-ASM inh inactive.
COc1cc(NC(=O)C2CCN(S(=O)(=O)c3ccc4c(c3)oc(=O)n4C)CC2)cc(OC)c1 was read as DT40 TDP1 no CPT 21µM, HepG2 tox inactive, DT40 TDP1 CPT inconclusive and TGFb SMAD3 inh inactive.
`COc1ccc(N2CC(NC(=O)C3CCCC3)CC2=O)cc1` (stereo not given) gave DT40 TDP1 no CPT inactive, HepG2 tox inactive, DT40 TDP1 CPT inactive and TGFb SMAD3 inh inactive.
Screening O=[N+]([O-])c1ccc(O)c(-c2nc(-c3ccccc3)c(-c3cccs3)[nH]2)c1 returned IL-1B inflam inh inactive, DT40 TDP1 no CPT 18µM, HepG2 tox inactive, DT40 TDP1 CPT 21µM, TGFb SMAD3 inh inactive and S-ASM inh inconclusive.
`O=C(COC(=O)c1ccc(-c2ccc([N+](=O)[O-])cc2)o1)NC(=O)NC1CCCCC1` gave IL-1B inflam inh inactive, DT40 TDP1 no CPT inconclusive, HepG2 tox inactive, DT40 TDP1 CPT inconclusive, TGFb SMAD3 inh inactive and S-ASM inh inactive.
`C=CCn1c(Cc2cccc3ccccc23)n[nH]c1=S` gave IL-1B inflam inh inactive, DT40 TDP1 no CPT inconclusive, HepG2 tox inactive, DT40 TDP1 CPT 21µM, TGFb SMAD3 inh inconclusive and S-ASM inh inactive.
For CC1CCCCN1C(=O)CSc1nc(C2CC2)nc2c1cnn2-c1ccccc1 (stereo not given) the results were IL-1B inflam inh -91, DT40 TDP1 no CPT inconclusive, HepG2 tox inactive, DT40 TDP1 CPT inconclusive, TGFb SMAD3 inh inactive and S-ASM inh inactive.
CN1C(=O)C(O)(CC(=O)/C=C/c2ccco2)c2ccccc21 (stereo not given) was read as IL-1B inflam inh inactive, DT40 TDP1 no CPT inactive, HepG2 tox inactive, DT40 TDP1 CPT inactive, TGFb SMAD3 inh inactive and S-ASM inh inactive.
Screening CCN1/C(=C2/SC(=S)N(NC(C)=O)C2=O)Sc2ccc(Cl)cc21 returned IL-1B inflam inh inactive, DT40 TDP1 no CPT 18.4µM, HepG2 tox inactive, DT40 TDP1 CPT inconclusive, TGFb SMAD3 inh inactive and S-ASM inh inactive.
`COc1cccc(OC)c1OCCCCN1CCC(Cc2ccccc2)CC1` gave IL-1B inflam inh -77, DT40 TDP1 no CPT 18µM, HepG2 tox inactive, DT40 TDP1 CPT inconclusive, TGFb SMAD3 inh inactive and S-ASM inh inactive.
CC(=O)N1CCN(c2nc(-c3cccs3)nc3ccccc23)CC1 was read as IL-1B inflam inh -86, DT40 TDP1 no CPT inconclusive, HepG2 tox inactive, DT40 TDP1 CPT inactive, TGFb SMAD3 inh inactive and S-ASM inh inactive.
`Cc1ccc(-c2nnc(Nc3cccc(O)c3)c3ccccc23)cc1S(=O)(=O)NCC1CCCO1` (stereo not given) gave DT40 TDP1 no CPT 23µM, HepG2 tox inactive, DT40 TDP1 CPT inconclusive and TGFb SMAD3 inh inconclusive.
`Cc1ccc(NC2=CC(=O)CC(c3ccc(Cl)cc3)C2)cc1` (stereo not given) gave IL-1B inflam inh inactive, DT40 TDP1 no CPT 12µM, HepG2 tox inactive, DT40 TDP1 CPT inconclusive, TGFb SMAD3 inh inactive and S-ASM inh inactive.
CN(C)c1oc(/C=C/c2ccccc2)nc1C#N was read as IL-1B inflam inh inactive, DT40 TDP1 no CPT inactive, HepG2 tox inactive, DT40 TDP1 CPT inactive, TGFb SMAD3 inh inactive and S-ASM inh inactive.
For CSCC[C@H](NC(=O)c1cc([N+](=O)[O-])ccc1Cl)c1nc2ccccc2[nH]1 the results were IL-1B inflam inh inactive, DT40 TDP1 no CPT inactive, HepG2 tox inactive, DT40 TDP1 CPT inactive, TGFb SMAD3 inh inactive and S-ASM inh inactive.
For Cc1cccc(NC(=O)c2oc(=O)c3ccccc3c2-c2ccccc2)c1C the results were IL-1B inflam inh inactive, DT40 TDP1 no CPT 12µM, HepG2 tox inactive, DT40 TDP1 CPT 10µM, TGFb SMAD3 inh inactive and S-ASM inh inactive.
For COc1cc(C#Cc2c(-c3cncn3C)n(C)c3ccc(-c4ccc(CN5CCOCC5)cc4)cc23)cc(OC)c1 the results were IL-1B inflam inh inactive, DT40 TDP1 no CPT 8.2µM, HepG2 tox inactive, DT40 TDP1 CPT 5.8µM, TGFb SMAD3 inh inconclusive and S-ASM inh inactive.
Screening COc1ccc(Cl)cc1S(=O)(=O)N(C)CC(=O)N1CCOCC1 returned IL-1B inflam inh inactive, DT40 TDP1 no CPT inactive, HepG2 tox inactive, DT40 TDP1 CPT inactive, TGFb SMAD3 inh inactive and S-ASM inh inactive.
